This note sets out measurements from PubChem BioAssay (EPA / NIEHS).

As usually defined, the AC50 is the midpoint of the concentration-response curve, whichever way the signal moves.

Records with an inconclusive call do not appear. Active and inactive are the calls of the source. Rule for the calls, unless noted: active = hit-call score of the fitted dose curve at least 0.9, where 1 is the maximum; inactive = score below 0.9.

Assay [1] can be described thus: ATG_NF_kB_CIS: Attagene CIS-FACTORIAL HepG2 Assay for human Nuclear Factor Kappa B (NF-kB) (AID 2282991). To be noted: HepG2 Attagene cis-factorial NF-kB reporter mRNA; actives raise or lower the signal. Put shortly:
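Endogenous transcription factor activity in HepG2 was captured via cis-regulated reporter constructs; after 24 h dosing, reporter mRNA was reverse-transcribed, amplified, fluorescently labelled and sized by capillary electrophoresis, with activity fitted bidirectionally relative to DMSO.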

A short description of assay [2]: ATG_NRF2_ARE_CIS: Attagene CIS-FACTORIAL HepG2 Assay for human Nuclear Factor Erythroid 2 Related Factor 2 (NFR2) response to Antioxidant Response Elements (ARE) (AID 2282992).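 For AC50: reporter mRNA level measured by RT-PCR and capillary electrophoresis fluorescence.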 The note with it: HepG2 Attagene ARE/NRF2 reporter, transcription factor activity; actives raise or lower the signal. Summed up: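 Cis-factorial assay: transfected HepG2 reporter library, 24 h dosing, mRNA readout via RT-PCR/CE; DMSO-referenced bidirectional analysis.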

Assay [3] can be described thus: ATG_Oct_MLP_CIS: Attagene CIS-FACTORIAL HepG2 Assay for human Octamer-Binding Transcription Factor (Oct) (AID 2282993). The note with it: HepG2 Attagene cis-factorial Oct reporter, mRNA; actives raise or lower the signal. Summed up:
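HepG2, transient MRTU transfection, cis promoter elements; 24 h dosing; RT-PCR/CE fluorescence read-out of reporter mRNA; fit both directions vs DMSO.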

Assay [4] deals with Cellular tumor antigen p53 (Homo sapiens) (UniProt P04637). Description: ATG_p53_CIS: Attagene CIS-FACTORIAL HepG2 Assay for human p53 Transcription Factor (AID 2282994). To be noted: HepG2 p53 cis-element reporter, Attagene mRNA; actives raise or lower the signal. Summed up: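 Using HepG2 hepatoma cells carrying cis-acting multiplexed reporters, mRNA induction is detected after a 24 h exposure. Gain- and loss-of-signal responses are fitted relative to DMSO-treated cells.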

Assay [5] has as its target human Peroxisome Proliferator-activated Receptor alpha (PPARa), PPARA (gene 5465) (UniProt Q07869). Description: ATG_PPARa_TRANS: Attagene TRANS-FACTORIAL HepG2 Assay for human Peroxisome Proliferator-activated Receptor alpha (PPARa) (AID 2283001; active = hit-call score of the fitted dose curve at least 0.9, where 1 is the maximum;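 for AC50: potency for gain of reporter signal over DMSO so agonist or activator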). Summed up: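 Read-out is fluorescence of reporter cDNA fragments resolved by capillary electrophoresis after RT-PCR. Human HepG2 liver cells carried transfected PPARa-Gal4 chimera and GAL4-UAS reporter units, treated 24 h; activity scored as increase over DMSO.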

Assay [6] has as its target human Peroxisome Proliferator-activated Receptor delta (PPARd), PPARD (gene 5467) (UniProt Q03181). Description: ATG_PPARd_TRANS: Attagene TRANS-FACTORIAL HepG2 Assay for human Peroxisome Proliferator-activated Receptor delta (PPARd) (AID 2283002; active = hit-call score of the fitted dose curve at least 0.9, where 1 is the maximum). Put shortly: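 Cell-based TRANS reporter: HepG2, transient MRTU transfection, 24 h exposure. Readout = reporter mRNA (RT-PCR/CE, 6-FAM). Gain-of-signal fit vs DMSO control.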

Chain of human Peroxisome Proliferator-activated Receptor alpha (PPARa), PPARA (gene 5465) (Q07869 whole entry, looked up, the tested form may be a part): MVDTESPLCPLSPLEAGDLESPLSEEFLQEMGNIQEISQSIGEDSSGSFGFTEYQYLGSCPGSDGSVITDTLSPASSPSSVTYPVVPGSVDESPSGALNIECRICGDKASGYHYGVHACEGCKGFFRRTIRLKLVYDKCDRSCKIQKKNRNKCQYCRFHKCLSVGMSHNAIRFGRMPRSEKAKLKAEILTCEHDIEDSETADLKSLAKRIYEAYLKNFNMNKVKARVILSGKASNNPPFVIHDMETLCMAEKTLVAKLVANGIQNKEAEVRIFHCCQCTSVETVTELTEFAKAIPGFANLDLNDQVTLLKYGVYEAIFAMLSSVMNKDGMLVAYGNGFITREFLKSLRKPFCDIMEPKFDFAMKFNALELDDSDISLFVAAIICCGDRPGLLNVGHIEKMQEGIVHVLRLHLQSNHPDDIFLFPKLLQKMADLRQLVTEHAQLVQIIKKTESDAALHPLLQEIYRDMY
Chain of Cellular tumor antigen p53 (Homo sapiens) (P04637 whole entry, looked up): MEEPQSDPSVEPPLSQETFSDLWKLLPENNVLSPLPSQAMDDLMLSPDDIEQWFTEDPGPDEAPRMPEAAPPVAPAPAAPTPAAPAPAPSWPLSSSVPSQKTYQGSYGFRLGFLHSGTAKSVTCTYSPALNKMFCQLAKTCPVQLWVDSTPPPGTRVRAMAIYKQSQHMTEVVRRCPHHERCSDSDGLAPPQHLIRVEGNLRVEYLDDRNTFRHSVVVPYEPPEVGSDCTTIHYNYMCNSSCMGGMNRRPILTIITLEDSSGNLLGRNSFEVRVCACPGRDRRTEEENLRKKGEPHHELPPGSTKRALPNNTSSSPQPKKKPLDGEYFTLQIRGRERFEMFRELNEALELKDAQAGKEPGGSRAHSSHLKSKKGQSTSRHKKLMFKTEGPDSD
Chain of human Peroxisome Proliferator-activated Receptor delta (PPARd), PPARD (gene 5467) (Q03181 whole entry, looked up): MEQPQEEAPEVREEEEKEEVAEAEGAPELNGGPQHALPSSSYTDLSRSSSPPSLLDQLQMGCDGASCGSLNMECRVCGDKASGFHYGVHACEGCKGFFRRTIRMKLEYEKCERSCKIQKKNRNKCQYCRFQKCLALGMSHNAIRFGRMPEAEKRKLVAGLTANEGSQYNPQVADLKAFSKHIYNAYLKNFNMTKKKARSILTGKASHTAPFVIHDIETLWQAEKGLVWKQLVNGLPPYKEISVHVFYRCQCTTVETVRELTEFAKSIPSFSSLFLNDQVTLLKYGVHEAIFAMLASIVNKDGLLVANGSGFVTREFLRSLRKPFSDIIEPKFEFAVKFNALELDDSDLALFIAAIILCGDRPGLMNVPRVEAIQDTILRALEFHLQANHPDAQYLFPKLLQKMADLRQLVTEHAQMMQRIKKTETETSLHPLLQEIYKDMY

Turning to `OCC(c1ccc(Cl)cc1)c1ccc(Cl)cc1`, the molecule was classed as inactive in assay [1] and in assay [4]. In addition, the concentration at half-maximal activity (AC50) is 43.6 µM (active) in assay [2], 57.9 µM (active) in assay [3] and 55 µM (active) in assay [5].

Regarding `C=CC(=O)[O][Sn]([CH2]CCC)([CH2]CCC)[CH2]CCC`, the call in assay [1], in assay [4] and in assay [6] was inactive. In addition, the half-maximal activity concentration (AC50) in assay [2] is 0.111 µM (active); in assay [3] it was 0.348 µM (active); in assay [5] it was 0.599 µM (active).

In the case of `CN(C)c1ccc(N=O)cc1`, the AC50 in assay [1] is 6.42 µM (active); in assay [2], 1.39 µM (active); in assay [4], 44.6 µM (active). Further, the molecule was called inactive in assay [3] and in assay [5].

Take `C=CCN=C=S`: the call in assay [1], in assay [2], in assay [3], in assay [4], in assay [5] and in assay [6] was inactive.

Take `Clc1cc(C(Cl)(Cl)Cl)cnc1Cl`: the AC50 in assay [1] was 8.56 µM (active); in assay [3], 15.6 µM (active); in assay [4] it was 14.7 µM (active). For the same molecule, the result in assay [2] and in assay [5] was inactive.

Regarding `CCCCOC(C)=O`, the outcome in assay [1], in assay [2], in assay [3], in assay [4], in assay [5] and in assay [6] was inactive.

As for `O=S1(=O)OC(c2cc(Br)c(O)c(Br)c2)(c2cc(Br)c(O)c(Br)c2)c2ccccc21`, the AC50 is 93 µM (active) in assay [1], 60.1 µM (active) in assay [2] and 126 µM (active) in assay [4]. Moreover, the outcome in assay [3] and in assay [5] was inactive.

As to `CC1(C)[C@H](/C=C2\CCSC2=O)[C@@H]1C(=O)OCc1coc(Cc2ccccc2)c1`, the call in assay [1], in assay [3], in assay [4], in assay [5] and in assay [6] was inactive. Moreover, in assay [2], the AC50 is 35.8 µM (active).

Take `CC(=O)CN(CC(C)=O)N=O`: the outcome in assay [1], in assay [2], in assay [3], in assay [4], in assay [5] and in assay [6] was inactive.

Turning to `CCCCOP(=O)(CCCC)OCCCC`, the molecule was called inactive in assay [1], in assay [2], in assay [3], in assay [4] and in assay [6].

With `CC(C)CC(C)(c1ccc(O)cc1)c1ccc(O)cc1`, the outcome in assay [1] and in assay [6] was inactive. Besides, the half-maximal activity concentration (AC50) was 11.1 µM (active) in assay [2], 17 µM (active) in assay [3] and 11.1 µM (active) in assay [4].

In the case of `COC(=O)c1cc(Oc2ccc(Cl)cc2Cl)ccc1[N+](=O)[O-]`, the molecule was called inactive in assay [1], in assay [3], in assay [4], in assay [5] and in assay [6]. Moreover, in assay [2], the AC50 was 56.8 µM (active).

Consider `N#Cc1ccc(Cl)cc1`, for which the outcome in assay [1], in assay [2], in assay [3], in assay [4], in assay [5] and in assay [6] was inactive.

Consider `c1csc(-c2ccc(-c3cccs3)s2)c1`, for which the result in assay [1], in assay [4], in assay [5] and in assay [6] was inactive. The AC50 in assay [2] was 1.22 µM (active); in assay [3] it was 1.62 µM (active).

As for `N#Cc1ccncc1`, the call in assay [1], in assay [2], in assay [3], in assay [4], in assay [5] and in assay [6] was inactive.

In the case of `Cc1cc(Cl)ccc1O`, the result in assay [1], in assay [3], in assay [4] and in assay [5] was inactive. The half-maximal activity concentration (AC50) in assay [2] is 37.1 µM (active).

`ClCCN1CCOCC1`: the molecule was classed as inactive in assay [1], in assay [2], in assay [3], in assay [4] and in assay [6].

`O=C1c2ccccc2C(=O)C1C(=O)C(c1ccccc1)c1ccc(Cl)cc1` (stereo not drawn): the AC50 in assay [1] was 26.3 µM (active); in assay [2], 3.96 µM (active); in assay [3] it was 6.7 µM (active). Further, the molecule was called inactive in assay [4], in assay [5] and in assay [6].

Turning to `Cc1cc(SCc2sc(-c3ccc(C(F)(F)F)c(F)c3)nc2C)ccc1OCC(=O)O`, the call in assay [1] and in assay [2] was inactive. The AC50 is 15.6 µM (active) in assay [3], 47.1 µM (active) in assay [4] and 0.201 µM (active) in assay [5].

Turning to `CNC(=O)O/N=C/C(C)(C)S(C)(=O)=O`, the outcome in assay [1], in assay [2], in assay [3], in assay [4] and in assay [5] was inactive.

`CN(C)[C@@H]1C(=O)C(C(N)=O)=C(O)[C@@]2(O)C(=O)C3=C(O)c4c(O)ccc(Cl)c4[C@@](C)(O)[C@H]3C[C@@H]12`: the molecule was called inactive in assay [1], in assay [3], in assay [4], in assay [5] and in assay [6]. In addition, the half-maximal activity concentration (AC50) in assay [2] is 20.3 µM (active).

For `N#CCC#N`, the molecule was called inactive in assay [1], in assay [2], in assay [3], in assay [4], in assay [5] and in assay [6].

Turning to `O=C(Nc1ccc(Br)cc1)c1cc(Br)cc(Br)c1O`, the result in assay [1] was inactive. Moreover, the half-maximal activity concentration (AC50) in assay [2] is 2.91 µM (active); in assay [3] it was 5.3 µM (active); in assay [4], 100 µM (active); in assay [5], 4.97 µM (active).

Turning to `Cc1cc(-c2cc(C)c(N)c(C)c2)cc(C)c1N`, the molecule was classed as inactive in assay [1], in assay [2], in assay [3] and in assay [6]. Moreover, in assay [4], the half-maximal activity concentration (AC50) is 80.2 µM (active).

As for `CCOC(=O)c1ccccc1S(=O)(=O)NC(=O)Nc1nc(Cl)cc(OC)n1`, the molecule was called inactive in assay [1], in assay [2], in assay [3], in assay [4] and in assay [5].

As to `Nc1ccc(Br)cc1`, the molecule was called inactive in assay [1], in assay [2], in assay [3], in assay [4], in assay [5] and in assay [6].

Turning to `Cc1ccc(CCl)cc1`, the molecule was called inactive in assay [1], in assay [2], in assay [3], in assay [4] and in assay [5].

As for `COP(=S)(OC)Oc1cc(Cl)c(I)cc1Cl`, the half-maximal activity concentration (AC50) in assay [1] was 55.6 µM (active); in assay [2] it was 8.28 µM (active); in assay [3] it was 30.7 µM (active); in assay [4] it was 52.6 µM (active); in assay [5], 38 µM (active). For the same molecule, in assay [6], the molecule was classed as inactive.

Take `Nc1cccnc1`: the molecule was called inactive in assay [1], in assay [2], in assay [3], in assay [4], in assay [5] and in assay [6].

Consider `OC(c1ccc(Cl)cc1)(c1ccc(Cl)cc1)c1cccnc1`, for which the call in assay [1], in assay [3], in assay [4] and in assay [6] was inactive. In assay [2], the AC50 was 11.1 µM (active).

Turning to `CC[N+](CC)(CC)CC`, the call in assay [1], in assay [2], in assay [3] and in assay [5] was inactive.

Regarding `OC[C@@H](O)[C@H]1O[C@@H]2O[C@H](C(Cl)(Cl)Cl)O[C@@H]2[C@H]1O`, the molecule was classed as inactive in assay [1], in assay [2], in assay [3] and in assay [5].

Regarding `CN(C)CCN(C)C`, the molecule was classed as inactive in assay [1], in assay [2], in assay [3], in assay [5] and in assay [6].
